Test results published in PubChem BioAssay AID1851 (National Center for Advancing Translational Sciences (NCATS), 2009).
Several values for one entry are separate records, joined by “and”; a condition that tells them apart may be missing. Equal entries are not always repeated. In all, about 16,000 compounds went through this assay and about 2,600 (16%) were called active. Inconclusive results (about 20%) are left out. This is one part of a sample in which actives are shown more often than they occur. A number with no mark means an inactive call. Calls come from the whole dose curve; as a rule, active = well fitted curve in the direction sought with a large enough effect; inconclusive = small, poorly fitted or top-dose-only effect, or effect the other way; inactive = no such curve, though single readings can be large or run the other way.

target: Cytochrome P450 2D6 (Homo sapiens) (UniProt P10635); experiment: Cytochrome panel assay with activity outcomes; conditions: recombinant CYP, pro-luciferin dealkylation, luminescence, p450-cyp2d6; series mostly up to 57.1 µM; activity, negative = inhibition: at the top concentration
% is set by controls: 0 for no effect and ±100 for the full control effect.

Chain of Cytochrome P450 2D6 (Homo sapiens) (P10635 whole entry, looked up): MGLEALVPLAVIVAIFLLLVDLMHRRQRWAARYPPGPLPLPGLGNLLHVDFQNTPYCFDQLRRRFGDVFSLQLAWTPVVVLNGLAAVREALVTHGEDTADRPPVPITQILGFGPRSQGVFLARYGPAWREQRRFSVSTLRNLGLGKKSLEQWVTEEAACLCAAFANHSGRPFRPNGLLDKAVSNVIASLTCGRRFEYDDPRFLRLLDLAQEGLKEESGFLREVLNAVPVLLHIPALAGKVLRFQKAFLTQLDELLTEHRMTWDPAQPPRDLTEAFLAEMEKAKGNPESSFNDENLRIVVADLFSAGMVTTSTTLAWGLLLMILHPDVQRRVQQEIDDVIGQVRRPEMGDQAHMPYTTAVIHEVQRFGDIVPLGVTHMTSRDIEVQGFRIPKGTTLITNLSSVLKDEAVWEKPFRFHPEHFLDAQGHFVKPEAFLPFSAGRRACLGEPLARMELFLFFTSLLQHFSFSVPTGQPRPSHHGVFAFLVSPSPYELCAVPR

| SMILES | activity, negative = inhibition | AC50 |
| --- | --- | --- |
| CC(C(=O)c1c[nH]c2ccccc12)N1CCSCC1 (stereo not given) |  | 6.31 µM (active) |
| C[C@@]12CC[C@@H]3[C@@H](CC[C@H]4C[C@@H](O)CC[C@]43C)[C@H]1CC[C@@H]2c1cc(C(F)(F)F)n[nH]1 | -7.84% [at 11.4 µM] |  |
| CCOC(=O)c1c(NC(=O)C(c2ccccc2)c2ccccc2)sc2c1C1CCN2CC1 |  | inactive |
| O=P(O)(O)c1ccccc1 (tested in a mixture with another compound) | 15.2% [at 11.4 µM] |  |
| CCCCN1C(=O)C(C2c3ccccc3C(=O)N2Cc2ccccc2)C(=O)NC1=S (stereo not given) | 3.38% |  |
| CN1CCc2cc(O)cc3c2[C@H]1Cc1ccc(O)c(O)c1-3 | -16% |  |
| CNC(=O)Oc1ccc2c(c1)[C@@]1(C)CCN(C)[C@@H]1N2C |  | 0.251 µM (active) |
| c1cncc([C@@H]2CCCCN2)c1 |  | inactive |
| Cc1nnc2ccc(-c3cccc(C(F)(F)F)c3)nn12 | -2.28% |  |
| O=C1CS[C@@H](c2ccccc2Cl)c2cc(Cl)ccc2N1 | -15.3% |  |
| O=C(O)CP(=O)(O)c1ccc(Cl)cc1 | 9.45% |  |
| O=c1c2ccccc2c2ccccc2c(=O)n1-c1cc2c3ccccc3ccc2c2ccccc12 | 2.85% [at 11.4 µM] |  |
| Nc1nc(N)c(Cn2ccnc2)c(=O)[nH]1 | -11.4% [at 11.4 µM] |  |
| C/C(=C\c1ccc(N(C)C)cc1)[N+](=O)[O-] | -28.6% |  |
| C=CCn1c(O)c(C(C)=NCCCN2CCOCC2)c(=O)[nH]c1=O | -29.6% |  |
| CN[C@H](Cc1ccccc1)c1cccc(OC)c1O |  | 0.0398 µM (active) |
| O=C(O)C[C@H]1NCc2cc3ccccc3nc21 | 3.21% [at 11.4 µM] |  |
| CC(C)(C)c1cc(C=C(C#N)C#N)cc(C(C)(C)C)c1O | -11.6% |  |
| Cc1ccc2c(c1)N(CCC(=O)N1CCC3(CC1)OCCO3)C(=O)C(C)O2 (stereo not given) | -27.8% |  |
| O=C(Nc1cccc(F)c1)N1CC2(CCN(C(=O)Oc3ccccc3)CC2)C1 | -4.33% |  |
| c1ccc2c(c1)OC[C@@H](C1=NCCN1)O2 |  | 0.631 µM (active) |
| CCOC(C(=O)OCCCN(CC)CC)(c1ccccc1)c1ccccc1 |  | 2 µM (active) |

| SMILES | activity, negative = inhibition | AC50 |
| --- | --- | --- |
| CCCc1cc2c(n1Cc1ccc(C)cc1)C(C)C1CN(C(=O)c3ccccc3)C(C)(C(=O)OC)C21 (stereo not given) | -18% |  |
| c1ccc2c(c1)[I+]c1ccccc1-2 |  | 3.98 µM (active) and 794 nM (active) |
| Oc1ccc2c3c1O[C@H]1c4c(c5ccccc5n4Cc4ccccc4)C[C@]4(O)[C@H](C2)N(CC2CC2)CC[C@@]314 | -5.11% |  |
| C[C@@H]1Cc2cc3c(cc2C(c2ccc(N)cc2)=NN1)OCO3 |  | 31.6 µM (active) |
| Fc1ccccc1CCNCc1cccc(Cl)c1Cl |  | 0.0794 µM (active) |
| COc1cc(CCN)ccc1O | -0.172% |  |
| C[C@@H]1[C@@H]2Cc3ccc(O)cc3[C@@]1(C)CCN2CC1CC1 |  | 31.6 µM (active) |
| CCC(CC)C(=O)NC1CCSC1=O (stereo not given) | 0.616% |  |
| CC[C@@H](C)[C@H]1O[C@]2(CC[C@@H]1C)C[C@@H]1C[C@H](C/C=C(/C)[C@H](O[C@@H]3C[C@H](OC)[C@H](O[C@@H]4C[C@H](OC)[C@@H](O)[C@H](C)O4)[C@H](C)O3)[C@@H](C)/C=C\C=C3CO[C@@H]4[C@H](O)C(C)=C[C@@H](C(=O)O1)[C@]34O)O2 (tested in a mixture with another compound) | 5.21% |  |
| CCCN1CCC[C@H](c2cccc(C#N)c2)C1 |  | 31.6 µM (active) |
| O=C(CCCN1CCC(n2c(=O)[nH]c3ccccc32)CC1)c1ccc(F)cc1 |  | 6.31 µM (active) |
| CN1C(=O)COc2c(C(=O)N[C@@H]3CN4CCC3CC4)cc(Cl)cc21 | 6.82% |  |
| CC(=O)[C@@H]1CC[C@@H]2[C@@H]3CC=C4C[C@H](OS(=O)(=O)O)CC[C@@]4(C)[C@H]3CC[C@]21C | -8.1% |  |
| O=c1cc(-c2ccc(O)cc2)oc2cc(O)cc(O)c12 | 5.24% |  |
| CC(C)CC(=O)C[C@H](O)C(Cl)(Cl)Cl | 2.83% [at 11.4 µM] |  |
| c1cc(C2N3CCCN2CC3)ccn1 (stereo not given) | 15.8% [at 11.4 µM] |  |
| Cc1c2ccncc2c(C)c2c1[nH]c1ccccc12 |  | 6.31 µM (active) |
| COC(=O)c1c(C)ccc2c(O)c3c(cc12)C(=O)c1c2c(cc(O)c1C3=O)[C@@]1(C)O[C@@](C)(O2)[C@@H](O)[C@H](N(C)C)[C@H]1O | -17.5% [at 11.4 µM] |  |
| Clc1ccc(C2=CCC[C@H]3CC[C@@H]2N3)cn1 |  | inactive |
| Oc1ccc2c3c1O[C@H]1c4oc5ccccc5c4C[C@]4(O)[C@H](C2)N(CC2CC2)CC[C@@]314 |  | 1.26 µM (active) |
| C[C@@]12CC[C@H](O)C[C@@H]1CC[C@@H]1[C@@H]2CC[C@@]2(C)[C@@H](C3=CC(=O)OC3)[C@H](O)C[C@]12O | 17.5% [at 11.4 µM] |  |
| N#C/C(=C\c1ccc(O)c(O)c1)C(N)=S | -10.4% |  |

| SMILES | activity, negative = inhibition | AC50 |
| --- | --- | --- |
| NCCCNCCSP(=O)(O)O | -2.11% |  |
| CO[C@H]1[C@H](O)[C@H](O[C@@H]2[C@H](Oc3cccc4c(O)c5c(=O)oc6ccc(C)c7c(=O)oc(c34)c5c67)O[C@@H](C)[C@H](O)[C@H]2O)O[C@@H](C)[C@@H]1O | 19.6% [at 11.4 µM] |  |
| COc1ccc2[nH]c3c(c2c1)CCNC3 |  | 12.6 µM (active) |
| CN1C(=O)C(=Cc2ccc(N3CCCCC3)o2)C(=O)N(C)C1=S | 1.93% |  |
| COC(=O)C[C@](O)(CCCC(C)(C)O)C(=O)O[C@@H]1C(OC)=C[C@]23CCCN2CCc2cc4c(cc2[C@H]13)OCO4 | -0.399% |  |
| C=C1C(O)(c2ccccc2)C2CC[N+]1(C)CC2 (stereo not given) |  | inactive |
| COc1ccc2c(c1)CCC1[C@@H]2CCC2(C)[C@@H](NCCCCCCN3C(=O)C=CC3=O)CC[C@@H]12 (stereo not given in full) |  | 10 µM (active) |
| Oc1ccc(CCNCc2cc3c(cc2Br)OCO3)cc1 |  | 0.316 µM (active) |
| O=P(O)(O)C(Cl)(Cl)P(=O)(O)O | 11% |  |
| OCc1cnc[nH]1 | -1.75% |  |
| N[C@H](Cc1c[nH]c2ccccc12)P(=O)(O)O | -0.254% [at 11.4 µM] |  |
| C[C@]12CC[C@H](O)C[C@@H]1CC[C@H]1[C@H]2CC[C@]2(C)[C@H](C(=O)CO)CC[C@@H]12 | -4.84% |  |
| CCN1C[C@@]2(COC)CC[C@H](OC)[C@]34[C@@H]1[C@]1(OCO[C@@]15C[C@@H](OC)C1C[C@H]3[C@H]5[C@@H]1OC)[C@H](O)[C@@H]24 | 2.41% [at 25.6 µM] |  |
| O=C(Nc1ccc(Cl)cc1C(=O)c1ccccc1)c1ccco1 | -13.7% |  |
| CP(=O)(O)C1=CCNCC1 | -1.3% |  |
| Cc1ccc(N2C(=O)/C(=C/c3ccc(CN(CCC#N)S(C)(=O)=O)o3)C(=O)NC2=S)cc1C | 4.47% |  |
| O=C(O)[C@H]1[C@H](C(=O)O)[C@H]2CC[C@@H]1O2 | 2.98% |  |
| C[C@@H]1CC[C@@H]2N(C1)C[C@H]1[C@@](O)([C@H](O)C[C@]3(O)[C@H]4CC[C@H]5[C@]6(O)O[C@]4(C[C@]13O)[C@@]5(C)CC[C@@H]6O)[C@@]2(C)O | 10.1% [at 11.4 µM] |  |
| CN1CCC(c2c[nH]c3ccc(O)cc23)CC1 | -0.301% |  |
| CN1C2C=C3C(C#N)=C(N)C(C#N)(C#N)[C@H](c4c(F)cccc4F)[C@H]3C1CC2 (stereo not given in full) |  | inactive |
| c1ccc([C@H]2CNCc3ccccc32)cc1 |  | 5.01 µM (active) |
